# Source: PubChem BioAssay
# Unmarked numbers belong to inactive results.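 The calls were made as follows: active = GFP response above 150% of the DMSO level; inconclusive = fewer than 70 events counted for a yeast strain; inactive = the rest.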
# Test: yeast AGP1-GFP fluorescence change, single-dose – cell-based, flow cytometry, S. cerevisiae, cherry picks, confirmation (AID 2273);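 also: median GFP channel fluorescence over the whole cell population gate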
# Details: S. cerevisiae AGP1-GFP strain, 3 h, at 10 µM
row,SMILES,"GFP response, % of DMSO [%]"
1,O=c1cnn([C@@H]2O[C@H](CO)[C@@H](O)[C@H]2O)c(=O)[nH]1,89.9
2,COc1cccc(/C=C/C(=O)c2c(O)cc(C)oc2=O)c1O,94.1
3,C[n+]1ccccc1/C=N/O,98
4,COc1cc(/C=C/C(=O)CC(=O)/C=C/c2ccc(O)c(OC)c2)ccc1O,98.7
5,CC(=O)[C@H]1CC[C@H]2[C@@H]3CCC4=CC(=O)CC[C@]4(C)[C@H]3CC[C@]12C,96
6,O=C(O)Cc1ccc(-c2ccccc2)cc1,100
7,Nc1[nH]c(=O)ncc1F,78.5
8,CCOC(=O)C(Cc1cc(C(C)=O)ccc1OC(C)C)C(=O)OCC,90.8
9,COc1ccc(-c2noc(-c3ccccc3-c3ccccc3)n2)cc1,101
10,CC(=O)[C@@]1(O)CC[C@H]2[C@@H]3C[C@H](C)C4=CC(=O)CC[C@]4(C)[C@H]3CC[C@@]21C,93.3
11,CC(=O)O[C@]1(C(C)=O)CC[C@H]2[C@@H]3C[C@H](C)C4=CC(=O)CC[C@]4(C)[C@H]3CC[C@@]21C,97.1
12,CNCCC(Oc1ccc(C(F)(F)F)cc1)c1ccccc1 (stereo not given),97.4
13,C1COC(NC(C2CC2)C2CC2)=N1,105
14,CS(=O)(=O)Nc1cccc(C(=O)CC2(O)C(=O)Nc3ccc(Br)cc32)c1 (stereo not given),101
15,CC(=O)[C@H]1CC[C@H]2[C@@H]3CCC4=CC(=O)CC[C@]4(C)[C@H]3[C@H](O)C[C@]12C,100
16,C[C@]12CC[C@@H]3c4ccc(O)cc4C(=O)C[C@H]3[C@@H]1CC[C@@H]2O,97.2
17,NS(=O)(=O)c1cc2c(cc1C(F)(F)F)NC(Cc1ccccc1)NS2(=O)=O (stereo not given),101
18,Cc1ccc(OCCCCn2ccnc2C)c(C)c1,101
19,CC(=O)Nc1ccccc1O,98.7
20,O=C(NC1CCCCC1)N1CCc2[nH]c3ccccc3c2C1,96
